Assay outcomes deposited in PubChem by several laboratories.
MEX-5 binding = C. elegans MEX-5 TCR-2 RNA binding activity | MEX-5/FITC-TCR2 RNA binding, fluorescence polarization; active compounds read low | activity score (negative = inhibition of binding), % at 10 µM | 300,000 tested, 0.38% active | AID 1832 | Q9XUB2;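 active = inhibition past about -25% in most replicates, and total fluorescence under double the plate's negative control median, limit read from the data; inconclusive = replicates evenly split on the limit, or fluorescence at least double controls; inactive = too little inhibition in most replicates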;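 also: 0% = DMSO and -100% = 5 µM competing unlabeled TCR2 RNA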
HTR2A ag = mouse HTR2A agonism via beta-arrestin recruitment; P35363; CHO-K1 mHTR2A beta-arrestin complementation, luminescence; percent of 30 µM serotonin response; activation, % at 7.6 µM; 360,000 tested, 0.66% active;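 active = activation above a run cutoff, the mean activation of all tested compounds plus 3 SD, cut at about 14% in these data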;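 also: 0% = plate median of compound wells and 100% = 30 µM serotonin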
VLA-4 inh = inhibition in a human VLA-4 binding assay. P13612. VLA-4 expressing cells, ligand binding flow cytometry. inhibition, % (about 7 µM as worked out from the volumes in the protocol). 330,000 tested, 0.2% active; in the data active = inhibition above about 50%
Target sequence (P13612 whole entry, looked up): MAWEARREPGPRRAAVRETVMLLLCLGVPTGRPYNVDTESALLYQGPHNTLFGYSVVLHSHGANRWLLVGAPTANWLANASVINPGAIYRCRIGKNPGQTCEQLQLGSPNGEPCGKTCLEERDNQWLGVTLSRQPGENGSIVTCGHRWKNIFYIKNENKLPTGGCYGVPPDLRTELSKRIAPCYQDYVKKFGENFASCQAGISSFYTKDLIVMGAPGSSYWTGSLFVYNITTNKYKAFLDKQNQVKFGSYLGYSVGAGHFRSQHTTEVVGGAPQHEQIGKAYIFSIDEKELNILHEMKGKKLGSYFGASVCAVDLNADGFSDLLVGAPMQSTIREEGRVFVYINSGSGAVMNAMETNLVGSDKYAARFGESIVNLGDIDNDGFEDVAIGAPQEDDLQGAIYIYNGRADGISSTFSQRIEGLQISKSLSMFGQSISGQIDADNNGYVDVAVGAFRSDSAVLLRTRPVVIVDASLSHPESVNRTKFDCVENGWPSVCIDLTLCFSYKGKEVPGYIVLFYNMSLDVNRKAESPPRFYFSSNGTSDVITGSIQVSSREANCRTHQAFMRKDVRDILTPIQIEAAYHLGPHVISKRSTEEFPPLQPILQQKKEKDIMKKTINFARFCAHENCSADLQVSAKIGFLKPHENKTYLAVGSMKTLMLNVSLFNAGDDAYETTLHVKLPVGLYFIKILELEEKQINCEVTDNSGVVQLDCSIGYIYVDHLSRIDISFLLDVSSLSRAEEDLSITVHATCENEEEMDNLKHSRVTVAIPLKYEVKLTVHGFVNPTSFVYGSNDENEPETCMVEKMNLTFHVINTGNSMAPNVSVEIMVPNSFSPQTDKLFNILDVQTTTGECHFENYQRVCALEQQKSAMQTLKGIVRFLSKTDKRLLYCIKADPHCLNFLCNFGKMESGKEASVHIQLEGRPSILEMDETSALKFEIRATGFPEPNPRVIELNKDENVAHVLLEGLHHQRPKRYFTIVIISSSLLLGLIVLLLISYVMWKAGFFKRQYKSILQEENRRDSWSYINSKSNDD
V-ATPase pHluor = alters yeast V-ATPase proton transport; S. cerevisiae, pHLuorin cytosolic pH fluorescence; response, % at 10 µM; 350,000 tested, 0.37% active; AID 504577; in the data active = response mostly above about 7.3%, no sharp cut-off; inactive = mostly below about 5.4%; also: actives read high
Exocytosis inh = blocks lytic granule exocytosis | TALL-104 LAMP-1 surface exposure, flow cytometry; cells stimulated with thapsigargin and PMA | inhibition, % at 10 µM | 360,000 tested, 0.66% active;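 active = inhibition above about 55%, limit read from the data; inconclusive = no clear call, values can overlap the other calls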
GASC-1 inh = blocks human GASC-1 demethylase activity; GST-JMJD2C(1-420) H3K9me3 demethylation, DELFIA europium; inhibition, % at 2.35 µM; 330,000 tested, 0.069% active; AID 2099;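 active = more than half of a compound's replicate wells show inhibition beyond 50%, single wells judged on their own value; inconclusive = some, but no more than half, of replicates pass 50% inhibition; inactive = no replicate passes 50% inhibition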;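 also: signal counts dimethyl H3K9 product captured on neutravidin plate; 0% = median of DMSO wells and 100% = 0.3 times that DMSO median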
Exocytosis CP01 = lytic granule exocytosis inhibition; shares compounds with Exocytosis inh; TALL-104 cells, LAMP-1 externalization, flow cytometry; stimulated with PMA plus thapsigargin; inhibition, % at 10 µM; 1,500 tested, 11% active; AID 651954; in the data active = inhibition above about 60%;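 also: 0% = stimulated vehicle wells and 100% = unstimulated wells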
The depositor's hits bear a star; i = inactive; ? = inconclusive; · = not tested or not shown. An excerpt weighted towards active compounds, which were near 2.2% of everything screened.

SMILES	MEX-5 binding	HTR2A ag	VLA-4 inh	V-ATPase pHluor	Exocytosis inh	GASC-1 inh	Exocytosis CP01
CNCc1ccccc1Sc1ccc(O)c(O)c1	-54*	2	6	-2	82*	-8	29
CC(=O)Nc1ccc(C(=O)CSc2nnc(-c3ccccc3F)n2CCc2ccccc2)cc1	·	2	·	-1	1	·	·
CC1=Nc2ccccc2/C1=C\c1nc(-c2ccc(F)cc2)oc1O	-36*	5	-118	4	76*	0	36
CNC(=O)CSc1nc2ccccc2c(=O)n1CCc1ccccc1	-3	1	8	-3	-16	-19	·
O=C(NC1CCN(C(=O)c2cccc([N+](=O)[O-])c2)CC1)c1ccccc1	-1	-11	7	3	0	4	·
CN1CCN(Cc2nc3ccccc3c(=O)n2Cc2nc(-c3ccc([N+](=O)[O-])cc3)cs2)CC1	-1	-2	-23	-1	75*	-7	97*
Cc1c(CN2CCC(CO)(CCOc3ccccc3)CC2)[nH]c2c(Cl)cccc12	1	4	16	6	92*	-7	13
COc1ccccc1NC(=O)COC(=O)c1cc([N+](=O)[O-])ccc1N1CCCC1	·	-3	11	0	9	1	·
Cc1ccc(CNC(=O)C2CC(c3cccc(F)c3)=NO2)cc1 (stereo not given)	1	0	-2	3	72*	8	-15
COc1ccccc1CNC(=O)COC(=O)c1nc(Cl)ccc1Cl	3	5	17	0	-3	2	·
N#Cc1ccc(C23CC4(C2)[C@H](CN(Cc2ccc(C(F)(F)F)cc2)[C@@H]4c2ccccc2)C3c2ccc(Cl)nc2)cc1 (stereo not given in full)	2	·	·	·	·	0	·
O=C(CCO)c1ccc(O)cc1	-18	-3	46	-1	9	1	·
c1ccc(-c2oc3ncnc(NCCCn4ccnc4)c3c2-c2ccccc2)cc1	0	-5	28	5	40	-4	·
COc1cc(C2NC(=O)N(C)C(C)=C2C(=O)OCc2ccccc2)cc(Br)c1O (stereo not given)	3	4	-5	-2	13	-2	·
CCOC(=O)N1CCN(C(=O)CSc2ccc3nnc(-c4cccnc4)n3n2)CC1	1	1	1	-4	87*	5	-13
CCOc1ccc(NC(=O)Cn2cc(C(C)=O)c3ccccc32)cc1	3	-5	4	-2	-2	5	·
CCCNC(=O)Cn1sc2nc(C)cc(C)c2c1=O	3	0	2	1	58*	-4	103*
COc1cccc(/C=C/C(=O)OCC(=O)NC(=O)NC2CCCCC2)c1	0	2	0	2	10	-38	·
COc1cc(SC)ccc1C(=O)NCCc1c[nH]c2ccccc12	2	-6	7	11	62*	-4	-4
Cc1ccc(-c2csc3ncnc(N4CCN(Cc5ccccc5)CC4)c23)cc1	1	4	2	6	26	9	·
CCOC(=O)c1ccc(NC(=O)c2ccc(CN3CCc4ccccc4C3)cc2)cc1	-2	-5	9	0	70*	-10	-12
COc1ccc(C(=O)OC(C)C(=O)NC(C)CCc2ccccc2)c(OC)c1 (stereo not given)	3	5	10	-1	58*	7	-12
Nc1ccc(C(=O)Nc2cccc3ncccc23)cc1	0	0	18	-3	-4	-5	·
CCCCCc1c(-c2ccc(OC)cc2)ncn1CCc1ccccc1OC	·	-9	·	·	68*	·	17
c1ccc2c(c1)oc1c(NCCCn3ccnc3)ncnc12	3	3	10	0	-1	5	·
SMILES	MEX-5 binding	HTR2A ag	VLA-4 inh	V-ATPase pHluor	Exocytosis inh	GASC-1 inh	Exocytosis CP01
Cc1cc2oc(=O)cc(CN(C)Cc3ccccc3Cl)c2cc1C	1	7	-6	1	96*	5	0
COc1ccc2c(c1)c1nc3ccccc3nc1n2CC(=O)OC(C)C	?	-2	6	0	-3	7	·
Oc1ccccc1Nc1nc(NCc2ccccc2)c2ccccc2n1	-4	-3	11	-3	68*	-8	66*
Cc1cc(C)nc(NC(=NCCc2c[nH]c3ccccc23)NC(=O)C(C)(C)C)n1	3	2	18	-2	83*	-1	-3
CCOC(=O)c1c(C)[nH]c(C)c1S(=O)(=O)NC1CCN(C(=O)OCC)CC1	2	2	11	-2	0	-11	·
CCCCC1=CC2=CC(=O)C(C)(OC(=O)C3CCCC3)C(=O)C2=CO1 (stereo not given)	-10	2	-3	0	-7	10	·
CCOc1cccc(CN2CCCC(N3CCN(c4cccc(Cl)c4)CC3)C2)c1O (stereo not given)	-2	-5	0	4	66*	-2	-10
N#Cc1ccccc1S(=O)(=O)N1CCN(S(=O)(=O)c2ccc(Br)c(C(=O)O)c2)CC1	0	-5	10	-2	59*	1	-14
Cc1ccccc1C(=O)N=c1c(C#N)cc2c(=O)n3cccc(C)c3nc2n1Cc1ccco1	0	·	-6	·	·	11	·
Cn1c(SCC(=O)Nc2nc3ccccc3s2)nnc1-c1ccccc1	·	1	9	-1	-4	9	·
NC(=O)SCC(=O)Nc1ccc(Cl)cc1	2	4	5	-4	78*	-12	-6
O=C(Nc1ccc(Cl)cc1)C1CCCN(C2=NS(=O)(=O)c3ccccc32)C1 (stereo not given)	·	-14	-2	0	-1	0	·
CCOC(=O)C1CCN(C(=O)c2ccc(OCC(=O)Nc3cccc(C(F)(F)F)c3)c(OC)c2)CC1	0	4	-1	-7	0	-28	·
O=C1ON=C(c2ccccc2)/C1=C/c1ccc(-c2ccccc2[N+](=O)[O-])o1	·	-3	29	3	70*	-1	99*
CN(c1ccc(OCc2ccc([N+](=O)[O-])cc2)cc1)S(=O)(=O)c1ccccc1	2	-9	4	-2	61*	3	-14
c1ccc(CNc2nc(N3CCN(Cc4ccccc4)CC3)nc3ccccc23)cc1	0	-11	3	0	101*	-14	24
COc1ccc(CNS(=O)(=O)c2ccc3c(c2)NC(=O)C(C)S3)cc1 (stereo not given)	1	1	16	3	3	5	·
Cc1ccc(NS(=O)(=O)c2cccc(C(=O)NCCc3c[nH]c4ccccc34)c2)c(C)c1	-1	0	9	-1	62*	-5	1
Cc1ccc(Cl)cc1-c1cc(C(=O)NCc2ccc(C(F)(F)F)cc2)[nH]n1	·	-9	·	·	96*	·	103*
COc1cc(/C=C/C(=O)O)ccc1O	0	0	-20	-3	-5	2	·
